The record followed here is the supplement of paper PMC9262897, “Low-cost anti-mycobacterial drug discovery using engineered E. coli” (Nature Communications, 2022).

Assay in all cases: growth (OD600 after 10 h); higher = more growth (less inhibition)
In assay [1] the test system is E. coli TESEC Alr+ wild-type control. The following applies: compound 0.1 mM; raw OD600 reference: median of DMSO wells 0.241, cell-free background 0.041. The procedure:
(§1)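 TESEC Mtb Alr E. coli, or the Alr+ wild-type control, in 384-well plates with Prestwick library compounds at 0.1 mM and 1% DMSO, across arabinose induction levels of 1E3 to 1E7 nM. Growth is read as OD600 after 10 h at 37 °C in triplicate biological replicates.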

Assay [2] relates to E. coli TESEC Mtb Alr. To be noted: compound 0.1 mM. The procedure: as §1
For a further assay, the system named is E. coli TESEC Mtb Asd. The following applies: compound 0.1 mM. The procedure: (§2)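 TESEC E. coli strains in which the native enzyme is deleted and replaced by arabinose-inducible Mtb Asd, DapB, CysH or TrpD, each grown in its selective medium. Strains were screened against the Prestwick library at 0.1 mM and 1% DMSO in 384-well format at low and high arabinose induction. Growth is read as OD600 after 10 h in triplicate.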

The next assay concerns E. coli TESEC Mtb DapB. To be noted: compound 0.1 mM. The procedure: as §2
For assay [3], the system named is E. coli TESEC Alr+ wild-type control. The following applies: compound 0.1 mM; raw OD600 reference: median of DMSO wells 0.49, cell-free background 0.052. The procedure: (§3)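 TESEC Mtb Alr E. coli (ΔaraC ΔtolC ΔentC Δalr ΔdadX, arabinose-inducible Mtb Alr) or the Alr+ wild-type control strain, grown in defined M9-fructose medium without D-alanine in 96-well plates with Prestwick library compounds at 0.1 mM and 1% DMSO. Low Alr induction is 0.1 µM arabinose and high induction is 10 mM arabinose.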

Assay [4] concerns E. coli TESEC Mtb Alr. The following applies: compound 0.1 mM. The procedure: as §3
This is another data set of the same source.

The mark [5] stands for this setting: arabinose 1000 nM, raw OD600 reference: median of DMSO wells 0.294, cell-free background 0.041.
Setting [6] is: arabinose 10000 nM, raw OD600 reference: median of DMSO wells 0.264, cell-free background 0.041.
The mark [7] stands for this setting: arabinose 100000 nM, raw OD600 reference: median of DMSO wells 0.201, cell-free background 0.041.
Setting [8] is: arabinose 1000000 nM, raw OD600 reference: median of DMSO wells 0.193, cell-free background 0.041.
Where [9] appears, read: arabinose 10000000 nM, raw OD600 reference: median of DMSO wells 0.146, cell-free background 0.041.
The mark [10] stands for this setting: arabinose induction (level): High, raw OD600 reference: median of DMSO wells 0.331, cell-free background 0.041.
The mark [11] stands for this setting: arabinose induction (level): Low, raw OD600 reference: median of DMSO wells 0.417, cell-free background 0.041.
The mark [12] stands for this setting: arabinose induction (level): High, raw OD600 reference: median of DMSO wells […], cell-free background 0.041.
[13] abbreviates: arabinose induction (level): Low, raw OD600 reference: median of DMSO wells 0.227, cell-free background 0.041.
Where [14] appears, read: arabinose 100 nM, raw OD600 reference: median of DMSO wells 0.413, cell-free background 0.052.
Where [15] appears, read: arabinose 10000000 nM, raw OD600 reference: median of DMSO wells […], cell-free background 0.052.

Each structure is given as a SMILES string. Structures can show the parent of a compound that is named as a salt. ± gives the standard deviation of the averaged measurements.

As to `CCOC(=O)[C@H](CCc1ccccc1)N[C@@H](C)C(=O)N1Cc2ccccc2C[C@H]1C(=O)O` [Quinapril HCl], the growth in assay [1] is 0.218 ± 0.012; in the assay with E. coli TESEC Mtb Alr [2] (setting [5]) it was 0.29 ± 0.0069; with E. coli TESEC Mtb Alr [2] (setting [6]), 0.2807 ± 0.0024; with E. coli TESEC Mtb Alr [2] (setting [7]), 0.155 ± 0.012; in the assay with E. coli TESEC Mtb Alr [2] (setting [8]) it was 0.21 ± 0.0061; in the assay with E. coli TESEC Mtb Alr [2] (setting [9]), 0.144 ± 0.0052. The growth is 0.246 ± 0.03 in the assay with E. coli TESEC Mtb Asd (setting [10]); 0.403 ± 0.052 in the assay on E. coli TESEC Mtb Asd (setting [11]); 0.155 ± 0.012 in the assay on E. coli TESEC Mtb DapB (setting [12]); 0.165 ± 0.0056 with E. coli TESEC Mtb DapB (setting [13]); 0.477 ± 0.15 in assay [3]; 0.384 ± 0.015 in the assay on E. coli TESEC Mtb Alr [4] (setting [14]). Besides, in the assay with E. coli TESEC Mtb Alr [4] (setting [15]), the growth was found to be 0.309 ± 0.011.

In the case of `CCN(CCCCOC(=O)c1ccc(OC)c(OC)c1)C(C)Cc1ccc(OC)cc1` (configuration not stated) [Mebeverine hydrochloride], the growth was determined as 0.157 ± 0.004 in assay [1]; 0.231 ± 0.0024 in the assay on E. coli TESEC Mtb Alr [2] (setting [5]); 0.243 ± 0.0072 with E. coli TESEC Mtb Alr [2] (setting [6]); 0.18 ± 0.0066 in the assay on E. coli TESEC Mtb Alr [2] (setting [7]); 0.125 ± 0.0057 with E. coli TESEC Mtb Alr [2] (setting [8]); 0.165 ± 0.0094 in the assay with E. coli TESEC Mtb Alr [2] (setting [9]). Moreover, the growth in the assay on E. coli TESEC Mtb Asd (setting [10]) turned out to be 0.197 ± 0.026; with E. coli TESEC Mtb Asd (setting [11]), 0.396 ± 0.046; with E. coli TESEC Mtb DapB (setting [12]) it was 0.166 ± 0.012; in the assay with E. coli TESEC Mtb DapB (setting [13]), 0.252 ± 0.032; in assay [3], 0.435 ± 0.016; with E. coli TESEC Mtb Alr [4] (setting [14]), 0.4063 ± 0.003. Besides, in the assay with E. coli TESEC Mtb Alr [4] (setting [15]), the growth is 0.311 ± 0.0053.

Consider `C[N+](C)(CCOc1ccccc1)Cc1ccccc1.O=C([O-])c1cc2ccccc2cc1O` [Bephenium hydroxynaphthoate], for which the growth is 0.175 ± 0.0073 in assay [1]; 0.266 ± 0.017 in the assay on E. coli TESEC Mtb Alr [2] (setting [5]); 0.207 ± 0.0049 in the assay on E. coli TESEC Mtb Alr [2] (setting [6]); 0.203 ± 0.0078 with E. coli TESEC Mtb Alr [2] (setting [7]); 0.104 ± 0.0033 with E. coli TESEC Mtb Alr [2] (setting [8]); 0.134 ± 0.0047 in the assay on E. coli TESEC Mtb Alr [2] (setting [9]). For the same compound, the growth turned out to be 0.486 ± 0.047 with E. coli TESEC Mtb Asd (setting [10]); 0.365 ± 0.069 with E. coli TESEC Mtb Asd (setting [11]); 0.176 ± 0.046 in the assay with E. coli TESEC Mtb DapB (setting [12]); 0.216 ± 0.019 in the assay with E. coli TESEC Mtb DapB (setting [13]); 0.509 ± 0.023 in assay [3]; 0.381 ± 0.016 with E. coli TESEC Mtb Alr [4] (setting [14]). In addition, the growth with E. coli TESEC Mtb Alr [4] (setting [15]) stood at 0.263 ± 0.0088.

With `CCOc1ccc2nc(S(N)(=O)=O)sc2c1` [Ethoxzolamide], the growth in assay [1] amounted to 0.2066 ± 0.0019; in the assay on E. coli TESEC Mtb Alr [2] (setting [5]) it was 0.247 ± 0.0061; in the assay on E. coli TESEC Mtb Alr [2] (setting [6]), 0.227 ± 0.0027; in the assay on E. coli TESEC Mtb Alr [2] (setting [7]), 0.177 ± 0.024; in the assay with E. coli TESEC Mtb Alr [2] (setting [8]), 0.134 ± 0.0057; in the assay on E. coli TESEC Mtb Alr [2] (setting [9]) it was 0.122 ± 0.0034. The growth was found to be 0.283 ± 0.04 in the assay with E. coli TESEC Mtb Asd (setting [10]); 0.368 ± 0.045 with E. coli TESEC Mtb Asd (setting [11]); 0.172 ± 0.0065 in the assay on E. coli TESEC Mtb DapB (setting [12]); 0.187 ± 0.017 in the assay with E. coli TESEC Mtb DapB (setting [13]); 0.552 ± 0.11 in assay [3]; 0.426 ± 0.0093 in the assay on E. coli TESEC Mtb Alr [4] (setting [14]). This compound gave a growth with E. coli TESEC Mtb Alr [4] (setting [15]) of 0.214 ± 0.13.
